What all share (assay): NCI-60 one-dose screen, 48 h (100 = growth as untreated, 0 = no growth, -100 = all killed)
In one assay the test system is NCI-H23 lung. To be noted: 10 µM unless noted.
The next assay deals with NCI-H226 lung. To be noted: 10 µM unless noted.
The test system of the next assay is NCI-H322M lung. Particulars: 10 µM unless noted.
The next assay concerns HOP-62 NSCLC. Particulars: 10 µM unless noted.
The subject of a further assay is NCI-H460 lung. To be noted: 10 µM unless noted.
For the next assay, the system named is A549/ATCC NSCLC. Particulars: 10 µM unless noted.
In the next assay the test system is 786-0 renal. Particulars: 10 µM unless noted.
The subject of another assay is COLO 205 colon. To be noted: 10 µM unless noted.
A further assay deals with DU-145 prostate. Particulars: 10 µM unless noted.
For another assay, the system named is K-562 leukemia. To be noted: 10 µM unless noted.
The test system of another assay is MALME-3M melanoma. Particulars: 10 µM unless noted.
The subject of another assay is MDA-MB-231 breast. To be noted: 10 µM unless noted.
Another assay deals with RXF 393 renal. Particulars: 10 µM unless noted.
The test system of another assay is SF-268 CNS. To be noted: 10 µM unless noted.
A further assay deals with SF-539 CNS. To be noted: 10 µM unless noted.
For a further assay, the system named is UACC-257 melanoma. Particulars: 10 µM unless noted.
For the next assay, the system named is M14 melanoma. To be noted: 10 µM unless noted.
The next assay has as its system SF-295 CNS. Particulars: 10 µM unless noted.
The subject of a further assay is HOP-92 NSCLC. Particulars: 10 µM.
For the next assay, the system named is NCI-H522 lung. Particulars: 10 µM.

Results on 7 compounds are retold here after PubChem BioAssay (NCI).

Compounds without any hit were thinned out: in the full panel of roughly 83,000, 20% have a hit.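 How to read the values: 0–100, growth inhibition (40 = 60% inhibited); 0, no net growth; -100 to 0, cell death (-40 = 40% of starting cells died; -100 = all dead).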 Unmarked numbers belong to inactive results. Active and inactive are the calls of the source. The calls were made as follows: active = growth percent below 10; inactive = the rest.

On to `CCCCS(=O)(=O)c1cc(Nc2ccc(O)c3c2C(=O)c2ccccc2C3=O)ccc1C`, for which the growth in the assay on NCI-H23 lung was 45.7%; with NCI-H226 lung, 87.8%; with NCI-H322M lung, 27.6%; with HOP-62 NSCLC it was 72.5%; in the assay with NCI-H460 lung it was 14.9%; with A549/ATCC NSCLC, 28.3%. Besides, the growth in the assay with 786-0 renal was 87.1%; with COLO 205 colon, 70.7%; with DU-145 prostate, 42.1%; in the assay on K-562 leukemia, 67%; with MALME-3M melanoma, 2.26% (active); with MDA-MB-231 breast it was 71.8%. Further, the growth in the assay on RXF 393 renal was 76.1%; with SF-268 CNS, 84.5%; in the assay with SF-539 CNS, 86.8%; with UACC-257 melanoma, 75.8%; with M14 melanoma, 21%.

For the compound `COC(=O)[C@H](Cc1cn(C)cn1)NC(=O)[C@@H](NC(=O)Nc1cc(C(F)(F)F)cc(C(F)(F)F)c1)C(C)(C)C`, the growth with NCI-H23 lung was -64.7% [100 µM] (active); in the assay on NCI-H226 lung it was 64.7% [100 µM]; in the assay with NCI-H322M lung it was -35.3% [100 µM] (active); in the assay on HOP-62 NSCLC, -84.2% [100 µM] (active); in the assay with NCI-H460 lung, -56.3% [100 µM] (active); with A549/ATCC NSCLC it was 14.8% [100 µM]. The growth in the assay on 786-0 renal is -88.2% [100 µM] (active); in the assay on COLO 205 colon it was -74.6% [100 µM] (active); with DU-145 prostate, -92.3% [100 µM] (active); in the assay with K-562 leukemia, -12.5% [100 µM] (active); with MALME-3M melanoma, -86.9% [100 µM] (active); with MDA-MB-231 breast, -89.6% [100 µM] (active). For the same compound, the growth was -87.4% [100 µM] (active) in the assay on RXF 393 renal; -90.4% [100 µM] (active) in the assay on SF-268 CNS; -84.4% [100 µM] (active) with SF-539 CNS; -74.2% [100 µM] (active) with UACC-257 melanoma; -85.2% [100 µM] (active) in the assay with M14 melanoma.

On to `COc1cc(-c2nc(/C=C3/C(=O)Nc4ccccc43)c3ccccn23)cc(OC)c1OC`, for which the growth with NCI-H23 lung is 47.7%; in the assay with NCI-H226 lung, 82.5%; with NCI-H322M lung, 113%; in the assay with HOP-62 NSCLC it was 87.4%; with NCI-H460 lung, 66.4%; with A549/ATCC NSCLC, 77%. The growth is 71.9% in the assay on 786-0 renal; 75.1% with COLO 205 colon; 52.2% with K-562 leukemia; 74.4% in the assay with MALME-3M melanoma; 40.7% in the assay with MDA-MB-231 breast; 76.2% with RXF 393 renal. The growth was 47% in the assay with SF-268 CNS; 92% with SF-295 CNS; 83.6% in the assay on SF-539 CNS; 70.8% in the assay on UACC-257 melanoma; 77.6% in the assay on M14 melanoma.

For the compound `COc1ccccc1CNCCCN1C(=O)c2ccc3c4c(ccc(c24)C1=O)C(=O)N(CCCNCc1ccccc1OC)C3=O`, the growth in the assay on NCI-H23 lung is -72.8% (active); with NCI-H226 lung, -64.7% (active); in the assay on NCI-H322M lung, -46.6% (active); in the assay on HOP-62 NSCLC it was -35.9% (active); in the assay on HOP-92 NSCLC it was -19.5% (active); in the assay on NCI-H522 lung, -90% (active). The growth with A549/ATCC NSCLC is -86.5% (active); in the assay on 786-0 renal, -50% (active); in the assay on COLO 205 colon, -6.12% (active); in the assay on DU-145 prostate, -81.4% (active); in the assay with K-562 leukemia, -44.2% (active); in the assay on MALME-3M melanoma, -73.6% (active). In addition, the growth was -13.1% (active) in the assay with MDA-MB-231 breast; -93.9% (active) in the assay with RXF 393 renal; -64.4% (active) in the assay on SF-268 CNS; -56.3% (active) in the assay with SF-295 CNS; -70.7% (active) with SF-539 CNS; -97.9% (active) in the assay on UACC-257 melanoma. Moreover, the growth in the assay on M14 melanoma is -61.9% (active).

On to `Nc1ccc(N=Nc2ccccc2)c2cc(S(=O)(=O)O)ccc12`, for which the growth was 91.4% in the assay on NCI-H23 lung; 103% with NCI-H226 lung; 104% in the assay on NCI-H322M lung; 92.4% with HOP-62 NSCLC; 94.5% with HOP-92 NSCLC; 88.5% in the assay on NCI-H522 lung. Moreover, the growth in the assay on A549/ATCC NSCLC is 99.3%; in the assay with 786-0 renal, 104%; with COLO 205 colon, 116%; with DU-145 prostate, 110%; in the assay with K-562 leukemia it was 104%; in the assay with MALME-3M melanoma, 107%. Besides, the growth with MDA-MB-231 breast is 109%; in the assay with RXF 393 renal, 97.2%; with SF-268 CNS, 98.8%; in the assay on SF-295 CNS, 103%; with SF-539 CNS, 101%; in the assay with UACC-257 melanoma, 97%. In addition, the growth in the assay with M14 melanoma was 103%.

Consider `Cc1ccc(C(=O)C(Br)C(Br)c2ccccc2)cc1` (stereo unspecified), for which the growth is 114% in the assay with NCI-H23 lung; 92.8% with NCI-H226 lung; 95% in the assay on NCI-H322M lung; 115% in the assay on HOP-62 NSCLC; 101% with NCI-H460 lung; 99.4% in the assay on 786-0 renal. In addition, the growth in the assay on COLO 205 colon is 52.8%; with DU-145 prostate, 85.9%; in the assay on K-562 leukemia, 50.9%; in the assay on MALME-3M melanoma it was 88.3%; in the assay with MDA-MB-231 breast it was 99.9%; in the assay with RXF 393 renal, 79.3%. Besides, the growth in the assay with SF-268 CNS is 95.7%; with SF-295 CNS it was 97.9%; in the assay on SF-539 CNS it was 100%; with M14 melanoma it was 101%.

On to `O=C(CBr)OCc1ccc([N+](=O)[O-])o1`, for which the growth with NCI-H23 lung is 97.2%; with NCI-H226 lung, 104%; with NCI-H322M lung, 132%; with HOP-62 NSCLC, 96.8%; with NCI-H460 lung, 91.6%; in the assay on A549/ATCC NSCLC, 100%. The growth with COLO 205 colon is 100%; in the assay with DU-145 prostate, 108%; with K-562 leukemia, 111%; in the assay with MALME-3M melanoma it was 107%; with MDA-MB-231 breast, 101%; in the assay on RXF 393 renal, 94.8%. For the same compound, the growth with SF-268 CNS was 88.6%; in the assay with SF-295 CNS, 96.5%; in the assay with SF-539 CNS, 103%; with UACC-257 melanoma, 88.5%.
